Sfp PPTase inh: blocks B. subtilis Sfp PPTase activity; Biochemical Sfp PPTase activity, qHTS; Potency, µM, actives largely listed as inhibitors; 310,000 tested, 3.5% active; AID 1490;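 also: the enzyme is Sfp with the accession as filed and its product quenches rhodamine fluorescence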
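Reaction rates are the 30-min fluorescence difference (ex 525, em 598 nm) in wells containing 15 nM Sfp, 5 uM rhodamine-CoA and 12.5 uM BHQ-2-YbbR at pH 7.6 with 10 mM MgCl2.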
TDP1 block: TDP1 (human) enzyme inhibition; Q9NUW8; recombinant TDP1, AlphaScreen DNA substrate cleavage; Potency, µM (doses to about 130 µM), usual class: inhibitors; 350,000 tested, 0.28% active; also: nearly all actives have a fitted effect of over 40% in size
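Steps: enzyme plus compound, 15 min RT; add biotin/phosphotyrosine-FITC oligonucleotide (15 nM final), react 5 min; add donor/acceptor beads (10 ug/ml final), 10 min; read AlphaScreen. Tdp1 at 1 nM final.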
BAZ2B inh: inhibitors of human BAZ2B bromodomain. AlphaScreen BAZ2B-H3K14Ac peptide displacement. Potency, µM (top dose mostly 114 µM), actives largely listed as inhibitors. 360,000 tested, 4.4% active. AID 504333; also: nearly all actives have a fitted effect of over 60% in size
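AlphaScreen displacement of biotin-H3(5-23)K14Ac peptide (50 nM final) from BAZ2B (50 nM final) in PBS pH 7.4, 0.01% Tween-20; complex preformed 30 min RT, then compounds (top 110 uM) 30 min RT, beads 20 min dark.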
HP1b chromo inh: HP1-beta chromodomain-methylated histone interaction inhibition; AID 540317; P83916; 390,000 tested, 0.56% active; Potency, µM (titrated, usually from 114 µM), hits mostly inhibitors; AlphaScreen HP1-beta / biotin-H3K9me3 peptide binding; also: nearly all actives have a fitted effect of over 70% in size
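HP1-beta protein (50 nM final) preincubated 30 min at room temperature with biotinylated H3(1-18)K9me3 peptide (50 nM) in PBS pH 7.4, 0.01% Tween-20, then compound added for 30 min. AlphaScreen streptavidin donor/nickel chelate acceptor beads (10 ug/mL final), 30 min dark, luminescence read.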
JMJD2A Tudor: inhibitors of human JMJD2A Tudor domain; O75164; AlphaScreen JMJD2A-Tudor / H3K4me3 peptide binding; Potency, µM (highest dose often 114 µM), actives largely listed as inhibitors; 390,000 tested, 4.4% active; AID 504339; also: nearly all actives have a fitted effect of over 50% in size
G9a block: inhibitors of human histone lysine methyltransferase G9a | AID 504332 | Q96KQ7 | 350,000 tested, 8.8% active | Potency, µM (titrated, usually from 102 µM), actives largely listed as inhibitors | G9a H3K9 monomethylation, AlphaScreen, 2 h; also: nearly all actives have a fitted effect of over 75% in size
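Methyltransferase reactions run at room temperature for 2 h (20 nM enzyme, 500 nM biotin-H3K9 peptide, 20 uM SAM) after a 15 min compound preincubation; product detected by AlphaScreen beads and anti-H3K9me1 antibody.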
Numbers stand for hits; – = inactive; ? = inconclusive; · = no result given; [ ] = dose if it differs, or a comment. An excerpt weighted towards active compounds, which were near 12% of everything screened. Calls follow the shape of the dose curve; as a rule, active = well fitted curve in the direction sought with a large enough effect; inconclusive = small, poorly fitted or top-dose-only effect, or another doubt; inactive = no such curve, though single readings can be large; an effect the other way counts as inactive or inconclusive.

SMILES	Sfp PPTase inh	TDP1 block	BAZ2B inh	HP1b chromo inh	JMJD2A Tudor	G9a block
COc1ccc2oc(=O)c(C(=O)OCc3ccccc3)cc2c1	50µM	·	–	–	–	28µM
O=C(CSc1nnc(CNC(=O)c2ccco2)o1)Nc1cccc(Cl)c1	–	–	–	–	–	–
CC1CCc2c(sc3nnn(CCCCOc4ccc(Cl)cc4)c(=O)c23)C1 (stereo not given)	·	–	–	–	?	13µM
CC(=O)N1CCCc2cc(S(=O)(=O)N3CCCC(C(=O)Nc4ccc(F)cc4F)C3)ccc21 (stereo not given)	·	–	–	–	–	–
COc1ccc(-c2cc3ncc(C)n3c(Nc3ncccc3C(N)=O)n2)cc1OC	·	·	·	·	·	19µM
NS(=O)(=O)c1ccc(CCNC(=O)c2cc3ccccc3s2)cc1	–	·	?	–	–	–
CCOC(=O)Cc1csc(NC(=O)Cc2ccc(Br)cc2)n1	–	–	–	–	–	56.2µM
c1nnc(NC2=NCCCCC2)s1	–	–	–	–	–	–
CS(=O)(=O)c1ccc(C(=O)OCC(=O)Nc2ccc(OC(F)(F)F)cc2)cc1[N+](=O)[O-]	·	–	·	–	–	·
O=C(O)c1cc(-c2ccco2)nc2cc3ccccc3cc12	11.2µM	·	56.2µM	–	?	11.2µM
Cc1ccc(-n2c(C)cc3c2CC(C)(C)CC3=O)cc1C	–	–	?	–	56µM	?
Cc1cccc(CS(=O)(=O)Cc2ccc(C(=O)NC3CCCCC3)o2)c1	–	–	–	–	–	–
Cc1c(Cl)ccc2c1NC(=O)C21NC(CCC(N)=O)[C@H]2C(=O)N(c3ccc(Cl)cc3)C(=O)[C@H]21 (stereo not given in full)	–	–	–	–	–	40µM
S=c1[nH]nc(-c2ccco2)n1/N=C/c1ccc(Cl)cc1	–	–	?	?	39.8µM	1.26µM
O=C(CCNc1ccc(Br)cc1)c1cccc([N+](=O)[O-])c1	–	–	?	79µM	20µM	3.2µM
C=CCOC(=O)C1=C(C)Nc2ncnn2C1c1cc(Br)ccc1F (stereo not given)	–	–	–	–	–	–[0.0925 µM]
COc1ccc(CCNCC2C(Oc3ccc(Cl)cc3)C(=O)N2c2ccccc2C)cc1OC (stereo not given)	–	–	?	–	?	45µM
COc1cc(/C=N/NC(=O)c2cc3ccccc3cc2O)ccc1OCCN1CCCCC1	39.8µM	–	–	–	?	–
Cc1ccc(S(=O)(=O)N2CCN(c3cc4c(cc3[N+](=O)[O-])n(C)c(=O)n4C)CC2)cc1	–	–	?	–	–	?
CCn1c(SCC(=O)c2ccccc2)nc2sc3c(c2c1=O)CCN(C)C3	50µM	–	–	–	?	25µM
CCc1ccccc1NC(=O)Cn1nnc(C(=O)NCc2ccccc2Cl)c1N	·	–	–	–	–	–
COC(=O)C(CC(C)C)NC(=O)c1cccs1 (stereo not given)	–	–	–	–	–	–[0.501 µM]
O=C(O)CC1c2ccccc2CCN1S(=O)(=O)c1cccs1 (stereo not given)	·	·	·	–	–	·
CC(C)(C)c1ccc(OCC(=O)NNC(=S)NC(=O)c2ccco2)c(Br)c1	–	–	–	?	?	28.2µM
CC(C)Oc1ccc(OCCSc2nc3ccccc3n2CC(=O)O)cc1	–	·	–	–	–	50µM
SMILES	Sfp PPTase inh	TDP1 block	BAZ2B inh	HP1b chromo inh	JMJD2A Tudor	G9a block
COc1cc(SC)ccc1C(=O)N1CCN(c2ccc(O)cc2)CC1	56.2µM	–	·	?	?	15.8µM
COc1ccc(NC(=O)C(OC(=O)c2cnccn2)c2ccccc2)cc1Cl (stereo not given)	–	–	–	–	–	–
O=C1NC(=NCc2ccccc2)S/C1=C/c1ccc(O)cc1	25µM	–	?	–	–	–
O=C(CCN1CCCCCC1)c1ccccc1	–	–	–	–	–[11.4 µM]	?
Cc1ccc2nc(/C(C#N)=C/c3ccc(-c4ccccc4C(=O)O)o3)[nH]c2c1	–	·	?	–	–	?
O=S(=O)(NC1CCSc2ccccc21)c1ccccc1 (stereo not given)	–	–	–	–	–	–
CCNC(=S)NS(=O)(=O)c1ccc(C)cc1	?	–	–	–	–	32µM
COc1ccc(CC(=O)NCc2nnc(SCC(=O)Nc3cccc(F)c3)n2C)cc1	–	–	–	–	–	–[12.7 µM]
CC(=O)Nc1ccc(S(=O)(=O)N[C@H](C(=O)O)C(C)C)cc1	–	–	·	–	–	–
O=C(CSc1nc2ccccc2c(=O)n1-c1ccc(F)cc1)NC1CCS(=O)(=O)C1 (stereo not given)	·	–[0.505 µM]	–	–	–	?
Cc1ccc(-c2cc(-c3ccco3)c3c(N)c(C(=O)NN)oc3n2)cc1	?	–	?	–	?	·
CCOc1cc(/C=C\c2nc(O)c([N+](=O)[O-])c(=O)[nH]2)ccc1OC(C)C	–	·	–	–	–	?
CC(C)CC(=O)N1CCN(c2ccc([N+](=O)[O-])c(NCc3ccccc3)c2)CC1	·	·	·	?	50µM	·
COc1ccc(C(Nc2ccccn2)c2oc(CO)cc(=O)c2O)cc1 (stereo not given)	?	–	?	?	8.91µM	1µM
Cc1ccc(OCCn2c(=O)cnc3ccccc32)cc1	–	–	–	–	–	–
C#CCOCCOCCOCCNc1nc(N2CCN(C(=O)CCCCCCCCCCNC(=O)[C@H](CO)n3cc(CCCSC)nn3)CC2)nc(N2CCN(C(=O)CCCCCCCCCCNC(=O)[C@H](CCCN=C(N)N)n3cc(C[C@@H](C)CC)nn3)CC2)n1	·	–	?	–	79.4µM	–[2.33 µM]
CC1CCN(CCCNC(=O)c2ccc(Cn3c(=S)[nH]c4ccc(Br)cc4c3=O)cc2)CC1	–	–	?	·	·	18µM
O=C(CSc1nnc(-c2ccco2)n1Cc1ccco1)NCc1ccccc1	–	–	–	–	–	–
Cc1ccc(-c2nc3c(c(SCC(=O)N4CCOCC4)n2)Cc2c(CO)cnc(C)c2O3)cc1	–	–	?	–	?	14µM
COc1ccc(CC(=O)NCc2nnc(SCC(=O)Nc3ccc(OC)cc3)n2C)cc1	–	–	–	–	–	–
CN(C)c1ccc(C(=S)N2CCOCC2)cc1	–	–	·	–	–	–
Cc1cc(-c2csc(N)n2)c(C)n1CCC(C)C	50.1µM	–	?	–	50.1µM	10µM
Cc1cc(-n2c(C)cc(C(=O)COc3ccc4ccc(=O)oc4c3)c2C)no1	–	–	–	–	–	–[12.7 µM]
Cc1c(C#N)c(NC(=O)CCl)n(Cc2ccccc2)c1C	–	–	?	–	–	56.2µM
C=CCn1c(CCSCc2ccc(OC)c(C)c2)n[nH]c1=S	–	–	–	–	–	2µM

Assay outcomes: PubChem, National Center for Advancing Translational Sciences (NCATS)
